{"source": "PubChem BioAssay AID504834", "about": "(National Center for Advancing Translational Sciences (NCATS), 2011)", "note": "Out of some 320,000 compounds screened, about 22,000 (6.9%) were called active. About 27% were inconclusive and are not listed. What follows is part of a selection rich in actives, with near analogues and random picks from the rest. Entries that show only a call come without a potency. Unmarked numbers belong to inactive results. The call rests on the fitted dose curve; in most records, active means well fitted inhibition curve with a large enough effect; inconclusive means small, poorly fitted or top-dose-only effect, or another doubt; inactive means no such curve, though single readings can be large or run the other way. Potency means the concentration at half of the fitted maximal effect."}
{"assay": "Primary qHTS for delayed death inhibitors of the malarial parasite plastid, 96 hour incubation", "details": "P. falciparum luciferase reporter growth; series mostly up to 28.7 µM", "procedure,_shortened": "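Luminescence readout: decreased luciferase signal marks inhibited growth of reporter-expressing P. falciparum in infected red cells (2% hematocrit, 0.05% parasitemia final), exposed to compound two generations (96 h, 37 C, 5% CO2).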"}
{"smiles": "CC(C)C(c1nnnn1C1CCCCC1)N1CCN(C(=O)c2ccco2)CC1", "note": "(configuration not stated)", "Potency": "inactive"}
{"smiles": "O=C(c1ccc(NS(=O)(=O)c2ccc3[nH]c(=O)[nH]c3c2)cc1)N1CCCCC1", "Potency": "inactive"}
{"smiles": "Cc1ccc(NC(=O)NC(=O)c2ccccc2)cc1F", "Potency": "inactive"}
{"smiles": "COc1ccc(-c2cc(=O)oc3cc(OCC(=O)N(C)C4CCS(=O)(=O)C4)ccc23)cc1", "note": "(configuration not stated)", "Potency": "inactive"}
{"smiles": "CCC(NC(=O)C1CCCC1)c1ccc(C)cc1", "note": "(configuration not stated)", "Potency": "inactive"}
{"smiles": "Cc1cc(C)c2c(-n3cccc3)c(NC(=O)OCc3ccccc3)sc2n1", "Potency": "13.1 µM (active)"}
{"smiles": "C=CCn1c(SCc2cc(C(=O)OC)c(C)o2)nnc1-c1ccncc1", "activity change, negative = inhibition": "-0.417% [at 5.75 µM]"}
{"smiles": "COc1ccccc1OCC(=O)OCc1cc(-c2ccco2)on1", "Potency": "inactive"}
{"smiles": "CC(C)(C)c1ccc(S(=O)(=O)N2CCN(C(=O)c3ccc4c(c3)C(=O)N(Cc3ccncc3)C4=O)CC2)cc1", "Potency": "inactive"}
{"smiles": "COc1cccc(-n2nc(C(=O)N3CCN(Cc4ccccc4)CC3)c3ccccc3c2=O)c1", "Potency": "5.22 µM (active)"}
{"smiles": "COc1ccc(C(=O)Nc2ccc(C3(C#N)CCCC3)cc2)cc1OC", "Potency": "inactive"}
{"smiles": "O=C(CCNS(=O)(=O)c1ccccc1C(F)(F)F)Nc1ccncc1", "Potency": "inactive"}
{"smiles": "Cc1cccc(OP(=O)(Oc2cccc(C)c2)OC(c2ccccc2)C(F)(F)F)c1", "note": "(configuration not stated)", "Potency": "13.1 µM (active)"}
{"smiles": "CN(c1ccc(OCC(=O)O)cc1)S(=O)(=O)c1ccc2ccccc2c1", "Potency": "inactive"}
{"smiles": "CSc1nc2ccc(S(=O)(=O)N3CCc4ccccc43)cc2s1", "Potency": "inactive"}
{"smiles": "Brc1ccccc1/C=N/Nc1nc2ccccc2o1", "Potency": "inactive"}
{"smiles": "Cc1ccc(CN(C)Cc2cc(=O)oc3cc(C)c(Cl)cc23)cc1", "Potency": "inactive"}
{"smiles": "Nc1c(Cl)cc(S(N)(=O)=O)cc1S(N)(=O)=O", "Potency": "inactive"}
{"smiles": "CC(=O)c1ccc(NC(=O)c2cc(-c3cccs3)on2)cc1", "Potency": "inactive"}
{"smiles": "Cn1ncc(Br)c1C(=O)NC1CCCC1", "Potency": "inactive"}
{"smiles": "O=C(Nc1ccccc1)N1CCN(Cc2ccccc2)CC1", "Potency": "inactive"}
{"smiles": "CC1CCCC(C)N1C(=O)COC(=O)COc1ccccc1C#N", "note": "(configuration not stated)", "Potency": "inactive"}
{"smiles": "CCCc1ccc(OCCNC(=O)c2ccccc2Br)cc1", "Potency": "inactive"}
{"smiles": "COc1cc(OC)c(OC)cc1CN1CCN(C(=O)c2cccc3ccccc23)CC1", "Potency": "inactive"}
{"smiles": "CC1=C(C(=O)OC(C)(C)C)C(c2ccc(Br)cc2)NC(=O)N1CCCC(=O)O", "note": "(configuration not stated)", "Potency": "inactive"}
{"smiles": "CCOc1ccc(-n2c(SCC(=O)NC3CCS(=O)(=O)C3)nnc2-c2cccnc2)cc1", "note": "(configuration not stated)", "Potency": "inactive"}
{"smiles": "Cc1ccc(NC(=O)COc2ccc(-n3ccnc3)cc2)cc1Cl", "Potency": "2.94 µM (active)"}
{"smiles": "CN(C)S(=O)(=O)c1ccc(NC(=O)N2CCOCC2)cc1", "Potency": "inactive"}
{"smiles": "O=C(Nc1ccnn1C1CCN(Cc2cccc(OCCO)c2)CC1)C1CCCC1", "Potency": "inactive"}
{"smiles": "COc1ccccc1N(CC(=O)Nc1ccccc1C(=O)N1CCCC1)S(C)(=O)=O", "Potency": "9.28 µM (active)"}
{"smiles": "CNC(=O)c1sc(Nc2ccc(OCc3ccccc3)cc2)nc1C", "Potency": "inactive"}
{"smiles": "CC1=C(C(=O)OCC2CCCCC2)C(c2ccc(F)cc2)NC(=O)N1", "note": "(configuration not stated)", "Potency": "inactive"}
{"smiles": "CCc1nc2ccccc2c(C(=O)NCc2ccc(OC)cc2)c1C", "Potency": "inactive"}
{"smiles": "Cc1ccc(OCC(=O)N2CCN(S(=O)(=O)c3ccc(Cl)s3)CC2)cc1C", "Potency": "9.28 µM (active)"}
{"smiles": "CCc1ccc(NC(=O)Cn2ncn3c(cc4ccccc43)c2=O)cc1", "Potency": "1.47 µM (active)"}
{"smiles": "O=C(O)c1ccccc1NC(=O)c1ccccc1-c1ccccc1C(=O)O", "Potency": "inactive"}
{"smiles": "CCn1c(CC(=O)Nc2ccc(C)cc2)nnc1SCC(=O)Nc1nc(C)cs1", "Potency": "inactive"}
{"smiles": "Cc1cc(C)n(CCC(=O)N2CCN(S(=O)(=O)c3ccc(C)c(C)c3)CC2)n1", "Potency": "inactive"}
{"smiles": "CCOc1ccc(/C=C/C(=O)N(CC)CC(=O)NCc2cccs2)cc1OC", "Potency": "inactive"}
{"smiles": "CCOC(=O)C1=C(c2ccccc2)NC(=O)NC1c1cc(OC)c(OC)cc1OC", "note": "(configuration not stated)", "Potency": "inactive"}
{"smiles": "CC(Cc1cccs1)N(Cc1ccc(Cl)cc1)C(=O)c1ccncc1", "note": "(configuration not stated)", "Potency": "13.1 µM (active)"}
{"smiles": "COc1ccccc1NC(=O)CN(c1ccccc1OC)S(=O)(=O)c1ccccc1", "Potency": "inactive"}
{"smiles": "COc1ccc(C(C(=O)NC2CCCCC2)N(C(=O)c2snc(C(N)=O)c2N)c2ccccc2OC)cc1", "note": "(configuration not stated)", "Potency": "inactive"}
{"smiles": "O=C(NCCCc1ccccc1)C1CCC(CNc2c(N3CCCCC3)c(=O)c2=O)CC1", "note": "(configuration not stated)", "Potency": "inactive"}
{"smiles": "CCCC(NC(=O)c1ccccc1)c1nc2ccccc2n1Cc1ccc(C(=O)OC)o1", "note": "(configuration not stated)", "Potency": "8.28 µM (active)"}
{"smiles": "Cc1c(OC(C)C(=O)NCC2CCC(C(=O)O)CC2)ccc2c1oc(=O)c1ccccc12", "note": "(configuration not stated)", "Potency": "13.1 µM (active)"}
{"smiles": "COc1cc(C(c2c(NC(=O)c3ccco3)sc(C)c2C)N2CCOCC2)cc(OC)c1OC", "note": "(configuration not stated)", "Potency": "3.7 µM (active)"}
{"smiles": "CC(Oc1ccccc1)C(=O)Nc1oc(-c2ccco2)c(-c2ccco2)c1C#N", "note": "(configuration not stated)", "Potency": "inactive"}
{"smiles": "Cc1cc(C(C)(C)C)cc(S(=O)(=O)Nc2ccc(C(=O)O)cc2)c1C", "Potency": "inactive"}
{"smiles": "Cc1ccccc1Nc1nc(-c2cccnc2)cs1", "Potency": "inactive"}
{"smiles": "Cc1ccc(CN(CC(=O)NCC2CCCO2)S(=O)(=O)c2ccc(C)cc2)cc1", "note": "(configuration not stated)", "Potency": "inactive"}
{"smiles": "Cc1cnc(NC(=O)CSc2nnc(C)s2)s1", "Potency": "inactive"}
{"smiles": "O=C(Nc1ccc(N2CCN(C(=O)C3CC3)CC2)cc1)c1cccs1", "Potency": "inactive"}
{"smiles": "COCCN1C(=O)N[C@@H](c2ccccc2)C(C(=O)OC)=C1C", "Potency": "inactive"}
{"smiles": "N#Cc1ccc(C(=O)OCC(=O)NC(=O)NC2CCCCC2)cc1", "Potency": "inactive"}
{"smiles": "CCOC(=O)c1c(S(=O)(=O)Nc2cccc(Cl)c2)c(C)n(C)c1C", "Potency": "10.4 µM (active)"}
{"smiles": "N#Cc1cccc(NC(=O)CCC2CCCC2)c1", "Potency": "inactive"}
{"smiles": "O=C(CCC(=O)n1ncc2ccccc21)NCc1ccccc1Cl", "Potency": "inactive"}
{"smiles": "COC(=O)c1sccc1NC(=O)COc1ccc(Cl)cc1", "Potency": "inactive"}
{"smiles": "O=C(NCCc1ccc(C(F)(F)F)cc1)c1ccc2c(c1)OCO2", "Potency": "inactive"}
{"smiles": "CCC1(CC)NC(=O)N(CC(=O)OCC(=O)c2cc(C)c(C)cc2C)C1=O", "Potency": "inactive"}
{"smiles": "Cc1nn(CC(=O)Nc2ccc(F)cc2)c(=O)c2ccccc12", "Potency": "inactive"}
{"smiles": "COc1cccc(/C=C/C(=O)OCC(=O)N2CCCc3ccccc32)c1", "Potency": "inactive"}
{"smiles": "COC(=O)c1sccc1NC(=O)c1ccc(Cl)cc1", "Potency": "inactive"}
{"smiles": "COC(=O)c1ccc(OC(=O)c2cnccn2)cc1", "Potency": "inactive"}
{"smiles": "O=C(CCCN1C(=O)CCC1=O)Nc1ccc(Cl)c(C(F)(F)F)c1", "Potency": "2.08 µM (active)"}
{"smiles": "COC(=O)CNC(=O)c1cc(-c2ccncc2)nc2ccccc12", "Potency": "inactive"}
{"smiles": "O=C(N/C(=C\\c1ccc([N+](=O)[O-])cc1)C(=O)N1CCCCC1)c1ccco1", "Potency": "inactive"}
{"smiles": "CC1CCCCC12NC(=O)N(CC(=O)OCC(=O)NCc1ccc(F)cc1)C2=O", "note": "(configuration not stated)", "Potency": "inactive"}
{"smiles": "CCc1nn(CCCC(=O)Nc2ccc(C)cc2C)c(=O)c2cc3occc3n12", "Potency": "inactive"}
{"smiles": "O=C(COc1ccccc1[N+](=O)[O-])N/N=C/c1ccc[nH]1", "Potency": "inactive"}
{"smiles": "OCC[C@H]1C[C@H](O)[C@@H](O)[C@]2(Cc3ccccc3CO2)O1", "Potency": "inactive"}
{"smiles": "COC(=O)C1(O)CC(C(C)C)=NN1C(=O)c1ccc(Cl)cc1", "note": "(configuration not stated)", "Potency": "inactive"}
{"smiles": "O=C(NNC(=O)c1cnccc1C(F)(F)F)c1ccc(Cl)cc1", "Potency": "inactive"}
{"smiles": "O=C(Nc1ccc2c(c1)CCC2)c1cccc(S(=O)(=O)Nc2ccccc2Cl)c1", "Potency": "inactive"}
{"smiles": "CC(C)Oc1ccc(CCc2n[nH]c(=S)n2Cc2ccccc2)cc1", "Potency": "2.08 µM (active)"}
{"smiles": "CN1CCN(c2ccc(NC(=O)COc3ccc(Cl)cc3Cl)cc2)CC1", "Potency": "inactive"}
{"smiles": "COc1ccc(S(=O)(=O)N2CCC(C(=O)N3CCCC3)CC2)cc1C", "Potency": "inactive"}
{"smiles": "Cc1cccnc1NC(=O)c1cccc(S(=O)(=O)N2CCN(c3ccc(F)cc3)CC2)c1", "Potency": "inactive"}
{"smiles": "O=C(Nc1ccc(Br)cc1)C1CCC(=O)N1Cc1ccccc1Cl", "note": "(configuration not stated)", "Potency": "10.4 µM (active)"}
{"smiles": "Cc1ccc(N2C(=O)C3C4C=CC(CC4)C3C2=O)cc1Br", "note": "(configuration not stated)", "Potency": "inactive"}
{"smiles": "CCOc1ccc(/C=N/NC(=O)C(C)Sc2ccccn2)cc1OCC", "note": "(configuration not stated)", "Potency": "inactive"}
{"smiles": "COc1ccc2c(c1)C(C)=CC(C)(C)N2C(=O)Nc1ccccc1", "Potency": "10.4 µM (active)"}
{"smiles": "CC1CCC(NC(=O)C2c3ccccc3C(=O)N2Cc2ccc3c(c2)OCO3)CC1", "note": "(configuration not stated)", "Potency": "inactive"}
{"smiles": "CC(=O)[C@@]12O[C@@H]1C[C@H]1[C@@H]3CC[C@H]4C[C@@H](O)CC[C@]4(C)[C@H]3CC[C@@]12C", "Potency": "inactive"}
{"smiles": "COc1ccc(CNC(=O)CNC(=O)c2sc3ccccc3c2Cl)cc1OC", "Potency": "inactive"}
{"smiles": "O=C(Nc1nnc(-c2ccc(F)cc2)s1)c1c(F)cccc1Cl", "Potency": "inactive"}
{"smiles": "S=C(Nc1ccc(Br)cc1)NC1CCN(Cc2ccccc2)CC1", "Potency": "inactive"}
{"smiles": "CN1C(=O)C2(OCCCO2)c2cc(Cl)ccc21", "Potency": "inactive"}
{"smiles": "CCN(CC(=O)Nc1ccc2c(c1)OCO2)S(=O)(=O)c1ccccc1", "Potency": "inactive"}
{"smiles": "O=C(Nc1nccs1)C1CCN(S(=O)(=O)c2ccc(Cl)c(C(F)(F)F)c2)CC1", "Potency": "13.1 µM (active)"}
{"smiles": "COc1ccc(NC(=O)c2cc(-c3cc(OC)c(OC)c(OC)c3)nc3ccccc23)c(OC)c1", "Potency": "2.62 µM (active)"}
{"smiles": "Cc1cc(C(=O)NC2CC(C)(C)Cc3c2cnn3-c2ccccc2)n[nH]1", "note": "(configuration not stated)", "Potency": "inactive"}
{"smiles": "Cc1ccc2nc(NC(=O)C3CSC4(C)CCC(=O)N34)sc2c1", "note": "(configuration not stated)", "Potency": "inactive"}
{"smiles": "COc1ccc(S(=O)(=O)N2CCC(C(=O)N3CCc4ccccc4C3)CC2)cc1OC", "Potency": "8.28 µM (active)"}
{"smiles": "CCC(=O)c1cn(CCOc2ccccc2OC)c2ccccc12", "Potency": "13.1 µM (active)"}
{"smiles": "Cc1oc2c(c1C(=O)N1CCOCC1)C(=O)c1ccccc1C2=O", "Potency": "0.828 µM (active)"}
{"smiles": "Cn1c(CNC(=O)c2ccco2)nnc1SCC(=O)N1CCN(c2ccccc2)CC1", "Potency": "inactive"}
{"smiles": "Cc1ccc(C(=O)Oc2ccc(C(=S)N3CCOCC3)cc2)cc1", "Potency": "inactive"}
{"smiles": "CCC(C)C(N=C1NS(=O)(=O)c2ccccc21)C(=O)N1CCC(C)CC1", "note": "(configuration not stated)", "Potency": "inactive"}
{"smiles": "N#CCCN1CCN(S(=O)(=O)c2ccc(S(=O)(=O)NC3CCCCC3)cc2)CC1", "Potency": "8.28 µM (active)"}
{"smiles": "COc1ccccc1C(C)NC(=O)Cc1ccsc1", "note": "(configuration not stated)", "Potency": "inactive"}
